The structures appear in SMILES notation. ± gives the standard deviation.

What all share (conditions): modulator concentration 10 µM
Test [1] relates to RAW-Dual (murine macrophage reporter line). Kind of test: NF-kB reporter (SEAP) activity fold change vs agonist alone; higher = enhanced NF-kB activity. The procedure, abridged: (§1)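 Compound reached 10 μM final in each well by pin transfer, onto RAW-Dual murine macrophage reporter cells seeded at 50 000 per well in 384-well plates. After 1 hour at 37 °C, the cells were stimulated overnight with a PRR agonist. SEAP in the supernatant was read with QUANTI-Blue at 620 nm absorbance for NF-κB, and Lucia luciferase was read with QUANTI-Luc luminescence for IRF. Each signal was turned into fold change against the mean agonist-only control on the same plate, and two replicate plates were averaged with propagated errors.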

The test system is the same in test [2]. Kind of test: IRF reporter (Lucia luciferase) activity fold change vs agonist alone; higher = enhanced IRF activity. The method, boiled down: as §1
The test system is the same in test [3]. The test is described as follows: viability score (confluency relative to resting cells, overnight) (fraction); higher = more viable, active = viable (0.7 or more). The procedure, abridged: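 Two confluency masks, generated with IncuCyte software over all imaged wells, were applied to IncuCyte images of RAW-Dual macrophages. The cells, in 384-well plates, had been exposed overnight to 10 μM final compound. The viability score is confluency as a fraction of resting cells, and a compound met the cutoff only with both masks above 70% of resting cells.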

Setting [4] is: agonist: CpG ODN 1826 0.5 ug/mL.

For `Cc1cc2c(cc1S(N)(=O)=O)S(=O)(=O)CCC2`, the values for the NF-kB reporter in test [1] (setting [4]), in test [1] (agonist: LPS 0.1 ug/mL) and in test [1] (agonist: MPLA […]) were 1.02 ± 0.094, 1.03 ± 0.085 and 0.997 ± 0.022, respectively. Also, the IRF reporter in test [2] (agonist: 3'3'-cGAMP 10 ug/mL) was 1 ± 0.11; in test [2] (agonist: LPS 0.1 ug/mL), 0.95 ± 0.044; in test [2] (agonist: MPLA […]), 0.891 ± 0.14. Further, the viability score in test [3] is 1 (active).
Turning to `Cc1nnc(NN=Cc2ccc(O)c([N+](=O)[O-])c2)[nH]c1=O`, the NF-kB reporter in test [1] (setting [4]) worked out at 1.07 ± 0.14; in test [1] (agonist: LPS 0.1 ug/mL) it was 1.01 ± 0.097; in test [1] (agonist: MPLA […]) it was 1.03 ± 0.035. Further, the results for the IRF reporter in test [2] (agonist: 3'3'-cGAMP 10 ug/mL), in test [2] (agonist: LPS 0.1 ug/mL) and in test [2] (agonist: MPLA […]) were 0.98 ± 0.045, 0.979 ± 0.14 and 1.01 ± 0.25, respectively. The viability score in test [3] is 0.992 (active).
`CN1C(=O)C(=Cc2cccc3ccccc23)SC1=S`: the NF-kB reporter in test [1] (setting [4]) worked out at 0.909 ± 0.21; in test [1] (agonist: LPS 0.1 ug/mL), 1.04 ± 0.088; in test [1] (agonist: MPLA […]), 0.949 ± 0.073. In addition, the IRF reporter was 0.939 ± 0.024 in test [2] (agonist: 3'3'-cGAMP 10 ug/mL), 1.26 ± 0.22 in test [2] (agonist: LPS 0.1 ug/mL) and 1.33 ± 0.15 in test [2] (agonist: MPLA […]). The viability score in test [3] was 0.998 (active).
Regarding `COC(=O)CSc1nc(O)c2c(C)c(C)sc2n1`, the NF-kB reporter in test [1] (setting [4]) is 0.808 ± 0.077; in test [1] (agonist: LPS 0.1 ug/mL), 0.829 ± 0.04; in test [1] (agonist: MPLA […]) it was 1.03 ± 0.1. In addition, the results for the IRF reporter in test [2] (agonist: 3'3'-cGAMP 10 ug/mL), in test [2] (agonist: LPS 0.1 ug/mL) and in test [2] (agonist: MPLA […]) were 0.984 ± 0.046, 1.49 ± 0.093 and 1.55 ± 0.19, respectively. The viability score in test [3] was 1.01 (active).
Consider `C=C(CC)C(=O)c1ccc(OCC(=O)O)c(Cl)c1Cl` [Prestw-259], for which the NF-kB reporter in test [1] (setting [4]) was found to be 0.596 ± 0.14; in test [1] (agonist: LPS 0.1 ug/mL) it was 0.588 ± 0.077; in test [1] (agonist: MPLA […]), 0.722 ± 0.049. Further, the figures for the IRF reporter in test [2] (agonist: 3'3'-cGAMP 10 ug/mL), in test [2] (agonist: LPS 0.1 ug/mL) and in test [2] (agonist: MPLA […]) were 0.563 ± 0.02, 1.85 ± 0.21 and 1.53 ± 0.17, respectively. Besides, the viability score in test [3] is 0.953 (active).
Regarding `Cc1cc(O)c2c(c1)C(=O)c1cccc(O)c1C2=O`, the results for the NF-kB reporter in test [1] (setting [4]), in test [1] (agonist: LPS 0.1 ug/mL) and in test [1] (agonist: MPLA […]) were 0.969 ± 0.08, 1.08 ± 0.1 and 1.1 ± 0.024, respectively. In addition, the IRF reporter in test [2] (agonist: 3'3'-cGAMP 10 ug/mL) turned out to be 0.894 ± 0.08; in test [2] (agonist: LPS 0.1 ug/mL) it was 0.973 ± 0.1; in test [2] (agonist: MPLA […]), 0.953 ± 0.11. In test [3], the viability score is 0.986 (active).
With `CN(C)CCC(c1ccccc1)c1ccccn1.O=C(O)/C=C\C(=O)O` (stereo unspecified), the values for the NF-kB reporter in test [1] (setting [4]), in test [1] (agonist: LPS 0.1 ug/mL) and in test [1] (agonist: MPLA […]) were 0.373 ± 0.016, 0.227 ± 0.018 and 0.65 ± 0.036, respectively. For the same molecule, the IRF reporter came out at 0.0231 ± 0.0026 in test [2] (agonist: 3'3'-cGAMP 10 ug/mL), 0.0283 ± 0.0046 in test [2] (agonist: LPS 0.1 ug/mL) and 0.0354 ± 0.0064 in test [2] (agonist: MPLA […]). The viability score in test [3] is 0.377 (inactive).
Consider `CC1=NN(c2ccc(C(=O)O)cc2)C(=O)C1=Cc1ccc(-c2cc(C)c(C)cc2[N+](=O)[O-])o1`, for which the values for the NF-kB reporter in test [1] (setting [4]), in test [1] (agonist: LPS 0.1 ug/mL) and in test [1] (agonist: MPLA […]) were 0.951 ± 0.057, 0.969 ± 0.076 and 0.947 ± 0.073, respectively. The IRF reporter in test [2] (agonist: 3'3'-cGAMP 10 ug/mL) was determined as 1 ± 0.066; in test [2] (agonist: LPS 0.1 ug/mL), 0.976 ± 0.07; in test [2] (agonist: MPLA […]) it was 0.92 ± 0.23. Moreover, the viability score in test [3] is 0.997 (active).
On to `CC1=NN(c2ccc(S(N)(=O)=O)cc2)C(=O)C1=Cc1ccc(N(C)C)cc1`, for which the results for the NF-kB reporter in test [1] (setting [4]), in test [1] (agonist: LPS 0.1 ug/mL) and in test [1] (agonist: MPLA […]) were 1.02 ± 0.15, 0.967 ± 0.063 and 0.947 ± 0.04, respectively. Besides, the results for the IRF reporter in test [2] (agonist: 3'3'-cGAMP 10 ug/mL), in test [2] (agonist: LPS 0.1 ug/mL) and in test [2] (agonist: MPLA […]) were 0.794 ± 0.2, 0.899 ± 0.052 and 0.892 ± 0.06, respectively. Further, in test [3], the viability score is 1 (active).
As to `CCOC(=O)C1=C(CC)NC2=C(C(=O)CCC2)C1c1ccccc1I` (stereo unspecified), the NF-kB reporter came out at 0.996 ± 0.11 in test [1] (setting [4]), 1.02 ± 0.13 in test [1] (agonist: LPS 0.1 ug/mL) and 0.982 ± 0.1 in test [1] (agonist: MPLA […]). For the same molecule, the IRF reporter in test [2] (agonist: 3'3'-cGAMP 10 ug/mL) is 0.921 ± 0.032; in test [2] (agonist: LPS 0.1 ug/mL), 1.27 ± 0.16; in test [2] (agonist: MPLA […]), 1.05 ± 0.19. Further, the viability score in test [3] was 0.975 (active).
On to `O=C(CSc1nc(-c2ccccc2)c(-c2ccccc2)o1)N1CCOCC1`, for which the figures for the NF-kB reporter in test [1] (setting [4]), in test [1] (agonist: LPS 0.1 ug/mL) and in test [1] (agonist: MPLA […]) were 1.03 ± 0.081, 1.02 ± 0.079 and 0.903 ± 0.054, respectively. In addition, the IRF reporter in test [2] (agonist: 3'3'-cGAMP 10 ug/mL) is 0.954 ± 0.045; in test [2] (agonist: LPS 0.1 ug/mL), 1.31 ± 0.11; in test [2] (agonist: MPLA […]) it was 1.2 ± 0.12. Moreover, the viability score in test [3] is 0.996 (active).
`CCN(CC)CCCC(C)Nc1c2ccc(Cl)cc2nc2ccc(OC)cc12` (stereo unspecified) [Prestw-318]: the NF-kB reporter was 0.0785 ± 0.011 in test [1] (setting [4]), 0.167 ± 0.04 in test [1] (agonist: LPS 0.1 ug/mL) and 0.447 ± 0.051 in test [1] (agonist: MPLA […]). The values for the IRF reporter in test [2] (agonist: 3'3'-cGAMP 10 ug/mL), in test [2] (agonist: LPS 0.1 ug/mL) and in test [2] (agonist: MPLA […]) were 0.0346 ± 0.0049, 1.19 ± 0.22 and 0.939 ± 0.22, respectively. Moreover, in test [3], the viability score was 0.825 (active).
On to `CCc1ccc(OCCSc2nc3ccccc3n2CCO)cc1`, for which the NF-kB reporter was 0.776 ± 0.075 in test [1] (setting [4]), 1.08 ± 0.07 in test [1] (agonist: LPS 0.1 ug/mL) and 0.927 ± 0.073 in test [1] (agonist: MPLA […]). In addition, the IRF reporter in test [2] (agonist: 3'3'-cGAMP 10 ug/mL) stood at 0.986 ± 0.03; in test [2] (agonist: LPS 0.1 ug/mL) it was 1.33 ± 0.15; in test [2] (agonist: MPLA […]), 1.13 ± 0.09. Further, the viability score in test [3] is 1.01 (active).

Source of the values: the supplement of paper PMC10646978.
